# In the OligoGym collection:
# Target: EIF1
# Test: pooled miR-30 sensor sort-seq; sequence = guide strand
# Settings: shRNA
# Further: reference of the scale not given here.
row,Sequence,sensor-assay potency score (higher = more potent)
1,TTGGACAGTAGTAAGGGTCTTC,0.328
2,TTTATCGTAATCATCAGCGATC,-0.622
3,AATTACTTCTCCATATTCCGGA,0.541
4,TCTTTTTATCGTAATCATCAGC,-0.92
5,TAGTAAGGGTCTTCCTGCCGTT,-0.658
6,TCAATTACAGTACCATTGCAGG,-1.4
7,AAACTTTTTCTTAAACGCCTTC,-0.311

# Target: EIF2B2
# Test: as above
# Settings: shRNA
row,Sequence,sensor-assay potency score (higher = more potent)
1,TATGAAATGAGTCTTCTTCATT,-1.13
2,TGACTCTTGACATAACGGCAAA,-1.53
3,TTTAACACACTACTGAACCAGA,-0.372
4,ATAATCTTGAGCACTCTCCGCA,0.402
5,TAGAGTTCACTCATCAGGCGGT,0.258
6,ATCCTCTCTGACAACTCCGAGC,-1.34
7,TAATCTTGAGCACTCTCCGCAC,-0.531
8,TCTCTGACAACTCCGAGCCCTT,-1.5
9,TTATGTTTAACACACTACTGAA,-0.666
10,TATGTTTAACACACTACTGAAC,-1.15
11,TTGACTCTTGACATAACGGCAA,-0.00739
12,TAACACACTACTGAACCAGAAA,-0.956
